Compound activity from PubChem BioAssay.
An excerpt weighted towards active compounds, which were near 1.1% of everything screened.
Glyco luc inh: N-linked glycosylation inhibition; reporter increase, % at 12.5 µM; 360,000 compounds, 0.23% hits; D54 ERlucT glycosylation luciferase reporter, 24 h; percent of 100 nM tunicamycin response; AID 588692;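 active means mean luciferase reporter signal, scaled so untreated is 0 and the glycosylation-blocking control 100, at or above a set limit in every replicate; inconclusive means mean reaches the limit but not every replicate does; inactive means mean below the limit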;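 further: luciferase carries N-glycosylation sites so blocking glycosylation raises the light; 0% = median of neutral control wells and 100% = median of 100 nM tunicamycin wells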
C-LANA FP: inhibitors of KSHV LANA C-terminal domain DNA binding | MBP-C-LANA/FAM-LBS DNA binding, fluorescence polarization | inhibition, % at 9 µM | 340,000 compounds, 0.078% hits;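 active means highest replicate inhibition at or above 60% at 9 µM, even if other replicates fall short; inactive means all replicates below 60% inhibition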;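 further: 0% = neutral control wells and 100% = 4 µM acridine orange control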
NSD2 inh: inhibitors of human histone methyltransferase NSD2; 310,000 compounds, 0.54% hits; NSD2 peptide methylation, AlphaScreen, 120 min; O96028; inhibition, % at 12.5 µM; in the data active means inhibition above about 50%
Casp6 inh: blocks human caspase-6 cleavage activity; P55212; purified caspase-6, Z-VEID-R110 cleavage fluorescence; inhibition, % at 12.5 µM; 350,000 compounds, 0.53% hits; AID 686996;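 active means mean inhibition across replicates at least about 35%, with every replicate also reaching that limit, limit read from the data; inconclusive means only one of the two criteria met; inactive means neither criterion met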;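 further: 0% = median of neutral control wells and 100% = no fluorescence left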
Target sequence (P55212 24-179 limits assumed): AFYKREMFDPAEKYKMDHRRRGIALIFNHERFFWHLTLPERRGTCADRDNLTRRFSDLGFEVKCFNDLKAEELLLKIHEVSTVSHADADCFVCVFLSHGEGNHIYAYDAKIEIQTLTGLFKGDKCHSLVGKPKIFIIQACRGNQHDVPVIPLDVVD
Target sequence (P55212 194-293 limits assumed): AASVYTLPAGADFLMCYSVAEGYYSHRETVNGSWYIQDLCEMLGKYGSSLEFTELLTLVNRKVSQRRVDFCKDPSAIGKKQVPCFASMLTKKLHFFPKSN
HDAC3 inhib: human HDAC3 inhibition | recombinant HDAC3, fluorogenic peptide/trypsin coupled, fluorescence | inhibition, % at 8.3 µM | 320,000 compounds, 0.15% hits | AID 2718; in the data active means inhibition above about 26%, passing the limit was not always enough; inconclusive means no clear call, values can overlap the other calls
Target sequence (O15379 whole entry, looked up): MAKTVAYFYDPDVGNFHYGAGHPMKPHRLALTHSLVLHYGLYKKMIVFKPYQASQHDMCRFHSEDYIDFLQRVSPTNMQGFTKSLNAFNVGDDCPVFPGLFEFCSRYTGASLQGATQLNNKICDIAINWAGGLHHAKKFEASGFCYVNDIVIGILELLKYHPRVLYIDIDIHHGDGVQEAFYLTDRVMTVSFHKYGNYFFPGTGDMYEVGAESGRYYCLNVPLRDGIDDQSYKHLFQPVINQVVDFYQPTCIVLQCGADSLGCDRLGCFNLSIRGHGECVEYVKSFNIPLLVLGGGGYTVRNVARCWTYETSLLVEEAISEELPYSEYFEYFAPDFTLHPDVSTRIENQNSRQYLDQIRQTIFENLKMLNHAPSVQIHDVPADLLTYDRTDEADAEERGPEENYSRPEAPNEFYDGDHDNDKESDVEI
Keap1-Nrf2 PPI: disrupts human Keap1 binding to Nrf2 peptide | Q14145 | Keap1 Kelch-Nrf2 peptide fluorescence polarization, 1536-well | inhibition, % at 9.4 µM | 340,000 compounds, 0.15% hits | AID 504523; in the data active means inhibition above about 12%; inconclusive means no clear call, values can overlap the other calls; inactive means below about 7.3%;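 further: human Keap1 Kelch domain with fluorescein labeled Nrf2 9mer peptide probe; 0% = neutral control wells and 100% = peptide positive control; higher means more block of Keap1 binding to Nrf2 peptide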
* marks the source's active call; other numbers are inactive results; ? = inconclusive; . = no result shown; ! = not confirmed by another sample.

SMILES | Glyco luc inh | C-LANA FP | NSD2 inh | Casp6 inh | HDAC3 inhib | Keap1-Nrf2 PPI
O=C(C1=C(O)C(=O)N(CCc2ccccc2)C1c1ccncc1)c1cc2ccccc2o1 (stereo unspecified) | 2 | 1 | 0 | 4 | -1 | -2
COc1ccc(C(c2c(NC(=O)c3ccco3)sc(C)c2C)N2CCOCC2)cc1 (stereo unspecified) | -7 | -3 | -4 | 55* | . | 2
CCCC(=O)Nc1ccc2c(c1)OC[C@@H](C)N(C(=O)C1CCCC1)C[C@@H](C)[C@H](OC)CN(C)C2=O | . | . | . | 0 | . | .
CC(=O)NC(=S)Nc1ccc(NC(=S)NC(=O)/C=C/c2ccco2)cc1 | -1 | 1 | 1 | 2 | 3 | -3
CCC(=O)Nc1ccc2c(c1)C(=O)N(C)C[C@@H](OC)[C@@H](C)CN(C(=O)C1CC1)[C@H](C)CO2 | . | . | . | 1 | . | .
O=C(NCCc1ccccc1)c1cc(-c2ccco2)on1 | 48* | 0 | 2 | 3 | 1 | -5
NC(=O)c1ccc(NCCc2ccco2)cc1 | 0 | . | . | 4 | . | .
O=C(C[C@H]1CC[C@H](NC(=O)Nc2ccccc2)[C@@H](CO)O1)NCc1ccccn1 | . | . | . | -2 | . | .
COc1ccc(/C=N/NC(=O)c2ccccc2OCc2ccccc2)c(OC)c1 | 19 | 1 | -4 | 1 | -1 | -4
O=C(C[C@@H]1CC[C@H](NC(=O)C2CCC2)[C@@H](CO)O1)NCc1ccccc1Cl | . | . | . | 26 | . | .
COc1ccc2c3c(n(C)c2c1)[C@H](CO)N(CC1CC1)CC31CCN(S(=O)(=O)c2cn(C)cn2)CC1 | . | . | . | -1 | . | .
COc1ccc(CN(C)C[C@@H]2OCCCC[C@H](C)Oc3ccc(NS(=O)(=O)c4ccccc4)cc3C(=O)N([C@@H](C)CO)C[C@@H]2C)cc1 | . | . | . | 2 | . | .
CCN(CC)CCN(CC)Cc1ccccc1Br | 2 | 2 | 3 | 56* | -1 | -1
O=C(C[C@@H]1CC[C@@H]2[C@H](COC[C@@H](O)CN2Cc2cccc(C(F)(F)F)c2)O1)NCCc1ccncc1 | . | . | . | -4 | . | .
CN(C)S(=O)(=O)c1ccc(N2CCCC2)c(C(=O)Nc2nc3ccccc3s2)c1 | 90* | 3 | 0 | -2 | 1 | -2
COc1ccc(NS(=O)(=O)c2cc(OC)ccc2OC)cc1 | 0 | 0 | 50 | 9 | 1 | 0
CC(C)c1ccc(NC(=O)CN2C(=O)NC3(CCCCCCC3)C2=O)cc1 | 37* | 2 | 3 | 3 | -1 | 4
COc1ccccc1CNc1nc(Nc2ccccc2-n2cccn2)c2sccc2n1 | -3 | . | 0 | 43* | . | .
COc1ccccc1Nc1ccc2c(O)cc(S(=O)(=O)O)cc2c1 | -2 | 119* | 110* | 88* | . | 8
CSc1nc(-c2ccco2)nn1C(=O)c1ccco1 | 1 | 1 | . | 1 | 72* | 2
CC(C(=O)Nc1ccc(C(=O)O)c(O)c1)N1C(=O)/C(=C\c2ccco2)SC1=S (stereo unspecified) | -2 | 101* | . | . | ? | 0
COC(=O)c1ccc(OC(=O)c2cccnc2)cc1 | 2 | -1 | -3 | . | 42* | -4
COCC(=O)N(C)C[C@H]1Oc2cc(C#CCN(C)C)ccc2S(=O)(=O)N([C@@H](C)CO)C[C@H]1C | . | . | . | -2 | . | .
CC(C)C#Cc1ccc([C@@H]2[C@@H](C#N)N(C(=O)C3CCC3)[C@H]2CO)cc1 | . | . | . | -1 | . | .
Cc1ccc(S(=O)(=O)N(CC(=O)Nc2ccccc2C(=O)O)c2ccccc2C)cc1 | 2 | 0 | -7 | 2 | 1 | -1
SMILES | Glyco luc inh | C-LANA FP | NSD2 inh | Casp6 inh | HDAC3 inhib | Keap1-Nrf2 PPI
Cc1ccnc(NC(=O)CCCOc2cc(=O)n(C)c3ccccc23)c1 | 26*! | 1 | . | 0 | 7 | -2
N=c1c(C(=O)NC2CCCC2)cc2c(=O)n3ccccc3nc2n1C1CCCC1 | 1 | 1 | 0 | . | -343 | -3
Cc1nn(CCCC(=O)NCCc2ccccc2)c(=O)c2nn(-c3ccccc3)c(C)c12 | 2 | 2 | -3 | 50* | -1 | 3
CN(C)S(=O)(=O)c1ccc(N2CCCC2)c(C(=O)Nc2nc3ccc(F)cc3s2)c1 | 63* | -2 | 0 | -2 | -1 | -5
O=C1NC(=S)S/C1=C\c1ccc(SCc2ccco2)o1 | -2 | 99* | . | . | 8 | 21*
O=C(/C=C/c1cccs1)Nc1scc(-c2ccccc2)c1C(=O)O | -12 | 0 | . | 54* | . | 0
CC(=O)N(C)C1=C(N2CCOCC2)C(=O)c2ccccc2C1=O | -20 | 1 | 98* | . | 1 | 3
S=C(Nc1ccc2nsnc2c1)N1CCCCCC1 | -4 | 1 | 153* | 56* | 11 | -1
O=C(C[C@@H]1CC[C@H]2[C@@H](COC[C@@H](O)CN2S(=O)(=O)c2ccc(F)cc2)O1)NCc1ccc(Cl)c(Cl)c1 | . | . | . | -1 | . | .
CC(=O)N(C)C1=C(O)c2ccccc2C(=O)C1=O | 0 | -2 | 9 | . | 4 | -2
COCCN(CCOC)Cc1c(O)ccc2c1O/C(=C\c1ccco1)C2=O | 0 | 65* | 2 | 7 | -2 | 1
N/C(=N\O)c1cn(Cc2ccccc2Cl)c2ccccc12 | -3 | 0 | 3 | -3 | 8 | -1
COc1cc(OC)cc(C(=O)NNC(=O)CNC(=O)c2cccs2)c1 | -1 | 0 | -3 | 62* | -11 | 1
CCCN1C[C@@H](C)[C@@H](OC)CN(C)C(=O)c2cc(NC(=O)C3CCOCC3)ccc2OC[C@@H]1C | . | . | . | 2 | . | .
COc1ccc([C@@H]2C[C@H](c3ccccc3)Oc3cc(OC)c(OC)c(OC)c32)cc1 | -2 | -3 | . | -2 | -3 | -1
COc1cc(/C=N/Nc2ccc(C(=O)O)cc2)cc(OC)c1OC | 3 | 0 | 1 | 9 | 3 | -4
O=C(N[C@@H]1C=C[C@@H](CC(=O)N2CCCCC2)O[C@@H]1CO)c1ccccn1 | . | . | . | 1 | . | .
C=CC[C@H](CC(=O)N(CCO)Cc1ccccc1)C(=O)N[C@@H](COC(=O)[C@H](CC=C)CC(=O)OC(C)(C)C)Cc1c[nH]c2ccccc12 | -1 | -1 | . | -1 | 2 | -5
C[C@@H]1CN([C@@H](C)CO)C(=O)c2cc(NC(=O)NC3CCCCC3)ccc2O[C@H]1CN(C)Cc1ccccc1 | . | . | . | -2 | . | .
N#Cc1c(SCC(=O)Nc2ccc(Cl)cc2Cl)sc2c(O)cc(=O)[nH]c12 | 4 | 1 | . | 40* | 2 | -4
COc1ccc(OC)c2sc(N(CCCN(C)C)C(=O)c3ccc(S(=O)(=O)N4CCc5ccccc5C4)cc3)nc12 | . | . | -2 | . | 41* | .
